Screening data deposited in PubChem BioAssay by National Center for Advancing Translational Sciences (NCATS).
HT1080NT lethal = kills 2HG-producing HT-1080-NT fibrosarcoma cells | HT-1080-NT fibrosarcoma viability, CellTiter-Glo ATP luminescence, 48 h | Potency, µM (highest dose often 46.1 µM), for the others: at the top dose activity, negative = less viability, most hits filed as cytotoxic | 1.6% of 360,000 active | AID 686970;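 note: NT is the 2HG producing partner of a matched IDH1 knockdown line; potency is the fitted concentration of half-maximal effect; 0% = DMSO-treated cells and -100% = media-only wells without cells; nearly all actives have a fitted effect of over 55% in size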
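Luminescent CellTiter-Glo readout after 48 hours of compound exposure at 37 degrees C defined viability of HT-1080-NT cells. Activity was normalized to DMSO wells and cell-free media wells; concentration-response curves were fitted and assigned curve classes.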
IL-1B inflam inh = inhibitors of inflammasome signaling (IL-1 beta secretion) | 4.7% of 360,000 active | THP-1 LPS/ATP IL-1B secretion, AlphaLISA, 16 h; hits give low values | AID 743279 | activity change, % at 57.5 µM; in the data active = activity change below about -50%; inconclusive = mostly about -30% to -49%
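THP-1 cells pretreated 1 hr with compounds (up to 57.5 uM final), then stimulated with LPS (250 ng/mL final) plus ATP (1.25 mM final); secreted IL-1B measured by AlphaLISA after 16 hr, decreased signal indicating inhibition.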
TDP1 cell noCPT = qHTS for Inhibitors of human tyrosyl-DNA phosphodiesterase 1 (TDP1): qHTS in cells in absence of CPT | DT40 Tdp1-/- hTDP1 cells, no CPT, ATP luminescence, 48 h | Potency, µM (top dose mostly 46.2 µM), for inactives: at the highest dose activity change, negative = growth inhibition, hits mostly inhibitors | 15% of 420,000 active | AID 686978, 2013; note: potency is the fitted concentration of half-maximal effect; nearly all actives have a fitted effect of over 55% in size
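Seeded 400 DT40-hTDP1 cells/well (vehicle DMSO, no 20 nM CPT); pinned compounds; ≥48 hr at 37 °C; CellTiter-Glo luminescence as viability measure.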
HT1080 IDH1KD tx = toxicity to HT-1080 IDH1 knockdown cells (counter line); HT-1080 IDH1 knockdown viability, ATP luminescence, 48 h; Potency, µM (series often up to 46.1 µM), inactives show top-dose activity, negative = toxicity, usual class: cytotoxic; 2% of 360,000 active; AID 686971;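 note: potency is the fitted concentration of half-maximal effect; 0% = DMSO wells and -100% = cell-free medium wells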
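Using the IDH1-knockdown HT-1080 line run in the same batch and compound series as the NT line, viability after 48 h at 37 °C was determined by CellTiter-Glo luminescence and expressed as % activity.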
DT40 TDP1 CPT = growth inhibition of DT40 Tdp1-/-;hTDP1 cells with camptothecin (screen for TDP1 inhibitors); chicken DT40 Tdp1-/-;hTDP1 cells + 20 nM CPT, ATP luminescence, 48 h; Potency, µM (series often up to 46.2 µM), without a hit: at the highest dose activity change, negative = growth inhibition, actives largely listed as inhibitors; 12% of 420,000 active; AID 686979; note: potency is the fitted concentration of half-maximal effect; nearly all actives have a fitted effect of over 55% in size
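Cell growth measured by CellTiter-Glo luminescence after a minimum 48 h, 37 C compound exposure with 20 nM CPT in Tdp1-knockout DT40 cells stably expressing hTDP1, seeded 400/well; qHTS titration format.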
* hit, by the source's call; i = inactive; ? = inconclusive; / = no result given; [ ] = dose if it differs, or a comment. Sampled rows, rich in hits. Any-hit rate of the full collection: about 19%. Unless noted, calls come from the whole dose curve; as a rule, active = well fitted curve in the direction sought with a large enough effect; inconclusive = small, poorly fitted or top-dose-only effect, or another doubt; inactive = no such curve, though single readings can be large; an effect the other way counts as inactive or inconclusive. Unless noted, % is set by controls: 0 for no effect and ±100 for the full control effect.

SMILES	HT1080NT lethal	IL-1B inflam inh	TDP1 cell noCPT	HT1080 IDH1KD tx	DT40 TDP1 CPT
Cc1ccc(C(=O)CSc2nnc3c4ccccc4nc(Cc4ccccc4)n23)cc1	17%	4	?	22%	?
COc1cccc(CCNC(=O)c2c(O)nc3ccccn3c2=O)c1	/	/	21µM*	/	23µM*
CC(C)NC(=O)Cn1cc(C(=O)C(=O)N2CCOCC2)c2ccccc21	5%	i	-1%	16%	-6%
O=C(NCCCN1CCCCC1)c1cc(Sc2ccc(Cl)cc2)nc2ccccc12	/	/	23µM*	/	16µM*
CCN(CC)CCn1c2c(c(SCC(=O)Nc3ccc(C(C)C)cc3)nc1=O)CCCC2	-2%	-50*	?	0%	?
O=C(O)CCCC(=O)Nc1nc(-c2ccc(F)cc2)cs1	-9%	20	-9%	-1%	-3%
O=[N+]([O-])c1ccc(NC(=S)N/C(=N/CS(=O)(=O)c2ccccc2)c2ccccc2)cc1	0%	-8	23µM*	-10%	?
CCOC(=O)c1ccc(S(=O)(=O)N2CCN(C(C)=O)CC2)cc1	13%	52	-6%	1%	-2%
COc1ccc(OC)c(CNS(=O)(=O)c2cc(-c3cc(C)no3)ccc2OC)c1	2%	7	-14%	-1%	-12%
COc1ccccc1-c1c(C)nn2c(-c3ccccc3)cc(C)nc12	-6%	-70*	21µM*	-17%	15µM*
Cc1ccc(CCNC(=O)C2CCCN(C(=O)c3cc4sccc4n3C)C2)cc1 (stereo not drawn)	0%	-26	?	-21%	-29%
CN(C)c1ccc(C(C(=O)NC2CCCCC2)N(Cc2ccco2)C(=O)c2snc(C(N)=O)c2N)cc1 (stereo not drawn)	8%	-72*	9.2µM*	0%	?
C=CCN1C(=O)C(CC(C)C)NC1=S (stereo not drawn)	/	/	-13%	/	16%
Cc1cc(Cl)ccc1OCc1cc(=O)n2c3c(sc2n1)CCCC3	/	/	0%	/	0%
CCOC(=O)c1ccc(NC(=O)Cc2noc3ccc(C)cc23)cc1	/	/	?	/	21µM*
CCOC(=O)c1cc2c(=O)n3ccccc3nc2n(Cc2ccco2)c1=NC(=O)c1ccccc1OC	-5%	?	13µM*	-8%	16µM*
Cc1onc(-c2c(Cl)cccc2Cl)c1C(=O)NN1CCCCCC1	11%	/	-29%	12%	9%
N#Cc1c(N)nc(SCC(=O)OCc2ccccc2)c(C#N)c1-c1ccco1	9%	15	-5%	17%	-1%
O=C1N[C@H](Cc2ccccc2)COC(=O)[C@H](Cc2ccc(F)cc2)C/C=C\C[C@H]1CC(=O)N(CCO)Cc1ccccc1	?	-10	?	-29%	?
C=CCc1cc(Cl)ccc1OC(=O)Nc1cccc(Cl)c1	-16%	-13	?	-17%	?
O=C(Nc1nnc(S(=O)(=O)N2CCCCC2)s1)c1ccccc1Br	-4%	-16	?	-6%	?
CN(C#N)c1nc(Cl)nc(Nc2cccc(Cl)c2)n1	-2%	-91*	?	-5%	?
O=C(COc1ccccc1[N+](=O)[O-])N/N=C/c1ccc(O)c([N+](=O)[O-])c1	0%	28	-15%	-10%	?
c1ccc(Nc2ncnc3[nH]ncc23)cc1	1%	34	-25%	-1%	-2%
COc1ccc(CN(C(=O)c2ccco2)C2CCS(=O)(=O)C2)cc1 (stereo not drawn)	9%	0	-4%	23%	8%
SMILES	HT1080NT lethal	IL-1B inflam inh	TDP1 cell noCPT	HT1080 IDH1KD tx	DT40 TDP1 CPT
O=C(O)c1ccc(N/N=C/c2ccc(-c3cc(Cl)ccc3Cl)o2)cc1	?	?	?	16µM*	26µM*
C/C(=N\N1CCN(c2ccccc2)CC1)c1ccco1	21%	-1	?	14%	-4%
O=S(=O)(Nc1nc2ccccc2nc1Cl)c1cccc(C(F)(F)F)c1	?	51	?	?	-3%
CCOc1ccc(C(=O)Nc2ccc(-c3nc4ccccc4s3)c(C)c2)cc1OCC	/	/	0%	/	6%
C/C(Cn1nnc([N+](=O)[O-])n1)=N\NC(=O)c1ccc(Cl)c(Cl)c1	?	1	16µM*	?	18µM*
Cc1cccc(NC(=O)N2CCN(C(=O)c3nsc4ccccc34)CC2)c1C	/	/	?	/	-3%
COc1cc(C(C)=O)ccc1O	0%	-4	?	11%	-1%
CCn1c(=O)c(C(=O)Nc2ccccn2)c(O)c2ccccc21	4%	53	?	3%	5%
N#CC(C#N)=C/C=C(\Nc1ccc(Cl)cc1)c1ccc(Cl)cc1	-5%	0	?	16%	-29%
CC(C)C[C@H]1CN([C@@H](Cc2ccccc2)CN2CCCC2CN2C(=S)NC[C@@H]2Cc2ccccc2)C(=S)N1CC1CCCCC1 (stereo partly drawn)	-3%	-7	7.3µM*	13%	6.5µM*
NC(c1csc(NC(=O)c2cccc(OC(F)(F)F)c2)n1)c1ccccc1Cl (stereo not drawn)	23µM*	-12	5.8µM*	?	4.1µM*
O=C(Nc1ccc(N2CCN(C(=O)c3ccc(Cl)cc3)CC2)cc1)c1cccnc1	3%	?	?	5%	?
NC(=O)c1ccsc1NC(=O)CSc1n[nH]c(N)n1	-6%	3	3%	-1%	6%
CC1=C(C(=O)N2CCOCC2)CC(CC(=O)NCc2cccs2)C(=O)N1Cc1ccccc1 (stereo not drawn)	10%	3	14%	9%	-1%
Cc1nc(SCC(=O)NCc2ccco2)[nH]c(=O)c1C	?	39	-20%	-20%	23µM*
O=C1NC(Cc2ccc(O)cc2)c2nc3cc(Cl)ccc3c(=O)n2-c2ncccc21 (stereo not drawn)	-29%	-12	?	?	?
N=c1n(CCO)c2ccccc2n1CCOc1ccc(Cl)cc1Cl	21µM*	-102*	5.8µM*	?	6.5µM*
O=C1C(=O)N(Cc2cccc([N+](=O)[O-])c2)c2ccccc21	-20%	-24	0.92µM*	?	0.65µM*
Cc1cc(NC(=O)C(C)C)cc(-c2nc3ncccc3o2)c1O	/	/	13µM*	/	?
Cn1nnnc1SCC(=O)C(C)(C)C	6%	6	11%	6%	-2%
Cc1cnc2c(c1SCC(=O)NCc1ccc(F)cc1)c(=O)n(C)c(=O)n2C	/	/	-26%	/	-4%
COc1ccc(C)cc1NC(=O)CSc1nc(=O)n(Cc2cccnc2)c2c1CCC2	/	/	18µM*	/	?
COc1cccc(C2c3c(C)nn(-c4ccc([N+](=O)[O-])cc4)c3N=C3C(=O)Nc4ccccc4N32)c1 (stereo not drawn)	-2%	7	5.8µM*	-8%	13µM*
CC1=C(C(=O)N2CCOCC2)CC(CC(=O)NCc2cccs2)C(=O)N1Cc1ccc(C(C)(C)C)cc1 (stereo not drawn)	-2%	22	?	1%	15µM*
O=C1NC(=S)S/C1=C\c1ccc2ccccc2c1	0%	-3	21µM*	-2%	?
